Experimental data from the supplement of paper PMC10849652.
Targets with a hit are over-represented here; the source holds about 7,900 in all. About 0.6% of all pairs of compound and target were hits.

Columns and labels:
Test in all cases: log2 fold change, soluble protein after heating vs DMSO (PISA); higher = thermal stabilisation; K562 cells, 10 uM, 30 min; active = over 0.2 and 3.5 SD of the protein, either way, in both replicates (recomputed)
erlotinib = compound: C#Cc1cccc(Nc2ncnc3cc(OCCOC)c(OCCOC)cc23)c1 [erlotinib]
Summary of the method: (§1)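 K562 cells at 2×10^6 cells/mL were treated for 30 min with 10 μM compound, and aliquots were heated for 3 min over 48°C-58°C before pooling. Extraction used PBS with 0.5% NP-40 at 4°C, and soluble protein was the supernatant after 21,000xg for 90 min, measured by TMTpro 16plex LC-MS/MS with channel sums equalised. Thermal stability values, relative to control samples and from duplicates, are log2 fold changes.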

[1] = compound: C/C(=N\NC(=O)C1=CC(=CC=C1)S(=O)(=O)N2CCOCC2)/C3=C(C=CC(=C3)Cl)O
Summary of the method: as §1

[2] = compound: C1=CC(=C(C=C1Cl)C2=NC3=NC=CN=C3C(=N2)NC4=CC=NC=C4)F
Summary of the method: as §1

[3] = compound: C1=CC(=CC=C1C2=NC3=C(N2)C=C(C=C3)C(=O)N)OC4=CC=C(C=C4)Cl
Summary of the method: as §1

[4] = compound: C1=CC2=C(C=CC(=C2)/C=C\3/C(=O)NC(=NCC4=CC=CS4)S3)N=C1
Summary of the method: as §1

[5] = compound: C1=CC2=NC=CN=C2C=C1/C=C/3\C(=O)NC(=O)S3
Summary of the method: as §1

[6] = compound: C1=CC=C(C=C1)C2=NC(=C(N2)C3=CC=NC=C3)C4=CC(=C(C=C4)Cl)O
Summary of the method: as §1

[7] = compound: C1=CC=C2C(=C1)C3=NNC4=CC=CC(=C43)C2=O
Summary of the method: as §1

[8] = compound: C1CCN(C1)C(=O)NC2=CC=CC(=C2)NC3=NC=C(C(=N3)NCCC4=CN=CN4)Br
Summary of the method: as §1

[9] = compound: C1CN(CCC1(CC2=CC=C(C=C2)Cl)N)C3=NC=NC4=C3C=CN4
Summary of the method: as §1

IRAK-1-4 Inhibitor I = compound: C1COCCN1CCN2C3=CC=CC=C3N=C2NC(=O)C4=CC(=CC=C4)[N+](=O)[O-] [IRAK-1-4 Inhibitor I]
Summary of the method: as §1

ibrutinib = compound: C=CC(=O)N1CCC[C@@H](n2nc(-c3ccc(Oc4ccccc4)cc3)c3c(N)ncnc32)C1 [ibrutinib]
Summary of the method: as §1

[10] = compound: CC(=O)c1cnc2ccc(-c3cc(Cl)c(O)c(Cl)c3)nc2c1N[C@H]1CC[C@H](CN(C)C)CC1
Summary of the method: as §1

ralimetinib = compound: CC(C)(C)Cn1c(N)nc2ccc(-c3[nH]c(C(C)(C)C)nc3-c3ccc(F)cc3)nc21 [ralimetinib]
Summary of the method: as §1

[11] = compound: CC(C)(O)CC(=O)NCCn1ccc2ncnc(Nc3ccc(Oc4cccc(C(F)(F)F)c4)c(Cl)c3)c21
Summary of the method: as §1

[12] = compound: CC(C)C1=C2N=C(C=C(N2N=C1)NCC3=CC=CC=C3)NCCCCCCN
Summary of the method: as §1

[13] = compound: CC(C)C[C@@H](C=O)NC(=O)[C@H](CC(C)C)NC(=O)[C@H](CC(C)C)NC(=O)OCc1ccccc1
Summary of the method: as §1

pinometostat = compound: CC(C)N(C[C@H]1O[C@@H](n2cnc3c(N)ncnc32)[C@H](O)[C@@H]1O)[C@H]1C[C@@H](CCc2nc3cc(C(C)(C)C)ccc3[nH]2)C1 [pinometostat]
Summary of the method: as §1

[14] = compound: CC1=C(C(CC(=O)N1)C2=CC=C(C=C2)C(F)(F)F)C(=O)NC3=C(C=C4C(=C3)C=NN4)F
Summary of the method: as §1

[15] = compound: CC1=C(C2=C(C=C1)C(=O)C3=CC=CC=C3N2CCCN)C
Summary of the method: as §1

Measured: log2 fold change

PTDSS1 (UniProt P48651)
inactive: erlotinib -0.076 | [1] -0.12 | [2] -0.099 | [3] 0.045 | [4] -0.031 | [5] -0.114 | [6] 0.03 | [7] 0.041 | [8] 0.016 | [9] -0.058 | IRAK-1-4 Inhibitor I -0.146 | ibrutinib 0.118 | [10] 0.021 | ralimetinib 0.029 | [11] -0.023 | [13] 0.061 | pinometostat 0.212 | [14] 0.093 | [15] 0.035
active: [12] -0.585

PSMD9 (UniProt O00233)
UniProt O00233, sequence (O00233 whole entry, looked up): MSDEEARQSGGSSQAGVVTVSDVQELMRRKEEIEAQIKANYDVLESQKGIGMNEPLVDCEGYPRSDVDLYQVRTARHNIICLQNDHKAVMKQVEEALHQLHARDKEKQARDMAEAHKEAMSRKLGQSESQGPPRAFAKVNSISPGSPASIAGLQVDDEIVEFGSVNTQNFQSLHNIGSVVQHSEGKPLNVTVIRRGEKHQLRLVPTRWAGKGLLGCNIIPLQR
inactive: erlotinib 0.015 | [1] 0.015 | [2] 0.022 | [3] -0.012 | [4] -0.068 | [5] 0.041 | [6] 0.006 | [7] 0.008 | [8] 0.009 | [9] 0.03 | IRAK-1-4 Inhibitor I 0.033 | ibrutinib -0.005 | [10] -0.003 | ralimetinib -0.029 | [11] 0.003 | [12] 0.069 | [13] -0.015 | pinometostat -0.039 | [14] 0.017 | [15] -0.004

PLBD1 (UniProt Q6P4A8)
UniProt Q6P4A8, sequence (Q6P4A8 whole entry, looked up): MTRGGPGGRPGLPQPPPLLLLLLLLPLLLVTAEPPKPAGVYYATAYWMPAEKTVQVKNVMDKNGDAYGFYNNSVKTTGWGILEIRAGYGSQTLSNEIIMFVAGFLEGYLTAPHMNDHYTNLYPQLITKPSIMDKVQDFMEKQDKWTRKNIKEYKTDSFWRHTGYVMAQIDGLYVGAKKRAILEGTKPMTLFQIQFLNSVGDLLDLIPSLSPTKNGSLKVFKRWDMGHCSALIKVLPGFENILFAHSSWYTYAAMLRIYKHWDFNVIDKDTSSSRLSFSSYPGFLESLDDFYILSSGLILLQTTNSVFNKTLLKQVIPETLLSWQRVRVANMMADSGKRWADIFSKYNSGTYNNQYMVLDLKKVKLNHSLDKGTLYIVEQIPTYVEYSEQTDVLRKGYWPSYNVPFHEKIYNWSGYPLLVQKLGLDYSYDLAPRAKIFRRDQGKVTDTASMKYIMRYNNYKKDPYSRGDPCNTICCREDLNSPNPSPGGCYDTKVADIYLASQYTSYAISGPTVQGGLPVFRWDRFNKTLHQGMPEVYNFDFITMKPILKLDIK
inactive: erlotinib 0.05 | [1] -0.008 | [2] 0.024 | [3] 0.037 | [4] 0.09 | [5] 0.024 | [6] 0.036 | [7] -0.01 | [8] 0.037 | [9] 0.009 | IRAK-1-4 Inhibitor I 0.033 | ibrutinib -0.002 | [10] 0.025 | ralimetinib -0.077 | [11] 0.036 | [12] -0.012 | [13] -0.015 | pinometostat 0.057 | [14] -0.019 | [15] 0.02

PMVK (UniProt Q15126)
UniProt Q15126, sequence (Q15126 whole entry, looked up): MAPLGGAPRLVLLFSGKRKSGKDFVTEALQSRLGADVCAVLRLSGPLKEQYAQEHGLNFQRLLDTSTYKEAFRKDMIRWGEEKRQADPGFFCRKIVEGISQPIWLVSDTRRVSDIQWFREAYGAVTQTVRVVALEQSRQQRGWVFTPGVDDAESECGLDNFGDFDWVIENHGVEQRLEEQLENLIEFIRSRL
inactive: erlotinib 0.001 | [1] -0.518 | [2] 0.006 | [3] 0.042 | [4] 0.052 | [5] -0.045 | [7] -0.115 | [8] -0.006 | [9] 0.15 | ibrutinib -0.039 | [10] -0.069 | [11] -0.072 | [12] -0.195 | [14] 0.15 | [15] 0.061

PTTG1IP (UniProt P53801)
UniProt P53801, sequence (P53801 whole entry, looked up): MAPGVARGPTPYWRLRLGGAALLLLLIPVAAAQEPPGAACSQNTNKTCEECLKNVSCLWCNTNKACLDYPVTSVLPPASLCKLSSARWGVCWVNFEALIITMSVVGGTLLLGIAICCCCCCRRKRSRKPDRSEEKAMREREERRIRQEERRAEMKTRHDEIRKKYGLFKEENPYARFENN
inactive: erlotinib -0.011 | [1] -0.06 | [2] -0.039 | [3] -0.001 | [4] 0.026 | [5] 0.033 | [7] -0.082 | [8] 0.037 | [9] 0.01 | IRAK-1-4 Inhibitor I -0.122 | ibrutinib 0.028 | [10] -0.004 | [11] -0.031 | [12] 0.029 | pinometostat 0.028 | [14] 0.084 | [15] -0.119

PDE4A (UniProt P27815)
UniProt P27815, sequence (P27815 whole entry, looked up): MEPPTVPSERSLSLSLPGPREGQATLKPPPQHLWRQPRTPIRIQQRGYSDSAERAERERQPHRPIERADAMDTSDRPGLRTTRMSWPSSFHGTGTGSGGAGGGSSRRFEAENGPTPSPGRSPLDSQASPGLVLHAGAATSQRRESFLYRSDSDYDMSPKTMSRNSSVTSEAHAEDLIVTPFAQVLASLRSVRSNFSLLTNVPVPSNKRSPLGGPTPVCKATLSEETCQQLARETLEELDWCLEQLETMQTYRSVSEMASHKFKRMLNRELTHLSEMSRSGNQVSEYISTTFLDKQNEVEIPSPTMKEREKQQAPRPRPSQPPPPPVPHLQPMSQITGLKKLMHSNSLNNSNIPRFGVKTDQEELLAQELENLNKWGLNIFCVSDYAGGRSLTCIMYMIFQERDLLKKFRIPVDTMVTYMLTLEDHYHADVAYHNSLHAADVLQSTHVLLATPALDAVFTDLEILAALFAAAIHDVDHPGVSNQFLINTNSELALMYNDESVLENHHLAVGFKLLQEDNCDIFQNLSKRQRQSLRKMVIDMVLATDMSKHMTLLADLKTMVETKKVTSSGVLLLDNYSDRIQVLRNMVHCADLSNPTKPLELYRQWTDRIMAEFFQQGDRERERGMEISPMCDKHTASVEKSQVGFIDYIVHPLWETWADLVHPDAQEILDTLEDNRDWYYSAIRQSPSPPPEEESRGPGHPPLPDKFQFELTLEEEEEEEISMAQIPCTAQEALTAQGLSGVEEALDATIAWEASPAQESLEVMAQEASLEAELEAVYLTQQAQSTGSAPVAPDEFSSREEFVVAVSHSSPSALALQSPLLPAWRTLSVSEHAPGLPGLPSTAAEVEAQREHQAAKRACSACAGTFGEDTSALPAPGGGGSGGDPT
inactive: erlotinib 0.012 | [1] 0.013 | [2] 0.319 | [3] 0.024 | [4] 0.027 | [5] 0.06 | [6] -0.077 | [7] -0.01 | [8] 0.023 | [9] -0.148 | IRAK-1-4 Inhibitor I 0 | ibrutinib 0.249 | [10] 0.077 | ralimetinib -0.056 | [11] 0.106 | [12] 0.029 | [13] 0.04 | pinometostat 0.019 | [15] -0.077

PLK1 (UniProt P53350)
inactive: erlotinib -0.027 | [1] 0.035 | [2] 0.006 | [3] 0.079 | [4] -0.041 | [5] -0.017 | [6] -0.018 | [7] 0.058 | [8] -0.003 | [9] -0.039 | IRAK-1-4 Inhibitor I -0.035 | ibrutinib 0.022 | ralimetinib 0.006 | [11] -0.011 | [12] 0.186 | [13] 0.015 | pinometostat 0.019 | [14] 0.005 | [15] 0.144
active: [10] -1.17

PCBP2 (UniProt F8VRH0)
inactive: erlotinib -0.011 | [1] 0.07 | [2] 0.016 | [3] -0.099 | [4] -0.26 | [5] -0.153 | [7] -0.04 | [8] -0.13 | [9] 0.113 | IRAK-1-4 Inhibitor I 0.118 | ibrutinib 0.057 | [10] -0.092 | [11] -0.263 | [12] 0.123 | pinometostat 0.022 | [14] 0.089 | [15] -0.113

PUM1 isoform 3 (UniProt Q14671)
UniProt Q14671, sequence (Q14671 whole entry, looked up): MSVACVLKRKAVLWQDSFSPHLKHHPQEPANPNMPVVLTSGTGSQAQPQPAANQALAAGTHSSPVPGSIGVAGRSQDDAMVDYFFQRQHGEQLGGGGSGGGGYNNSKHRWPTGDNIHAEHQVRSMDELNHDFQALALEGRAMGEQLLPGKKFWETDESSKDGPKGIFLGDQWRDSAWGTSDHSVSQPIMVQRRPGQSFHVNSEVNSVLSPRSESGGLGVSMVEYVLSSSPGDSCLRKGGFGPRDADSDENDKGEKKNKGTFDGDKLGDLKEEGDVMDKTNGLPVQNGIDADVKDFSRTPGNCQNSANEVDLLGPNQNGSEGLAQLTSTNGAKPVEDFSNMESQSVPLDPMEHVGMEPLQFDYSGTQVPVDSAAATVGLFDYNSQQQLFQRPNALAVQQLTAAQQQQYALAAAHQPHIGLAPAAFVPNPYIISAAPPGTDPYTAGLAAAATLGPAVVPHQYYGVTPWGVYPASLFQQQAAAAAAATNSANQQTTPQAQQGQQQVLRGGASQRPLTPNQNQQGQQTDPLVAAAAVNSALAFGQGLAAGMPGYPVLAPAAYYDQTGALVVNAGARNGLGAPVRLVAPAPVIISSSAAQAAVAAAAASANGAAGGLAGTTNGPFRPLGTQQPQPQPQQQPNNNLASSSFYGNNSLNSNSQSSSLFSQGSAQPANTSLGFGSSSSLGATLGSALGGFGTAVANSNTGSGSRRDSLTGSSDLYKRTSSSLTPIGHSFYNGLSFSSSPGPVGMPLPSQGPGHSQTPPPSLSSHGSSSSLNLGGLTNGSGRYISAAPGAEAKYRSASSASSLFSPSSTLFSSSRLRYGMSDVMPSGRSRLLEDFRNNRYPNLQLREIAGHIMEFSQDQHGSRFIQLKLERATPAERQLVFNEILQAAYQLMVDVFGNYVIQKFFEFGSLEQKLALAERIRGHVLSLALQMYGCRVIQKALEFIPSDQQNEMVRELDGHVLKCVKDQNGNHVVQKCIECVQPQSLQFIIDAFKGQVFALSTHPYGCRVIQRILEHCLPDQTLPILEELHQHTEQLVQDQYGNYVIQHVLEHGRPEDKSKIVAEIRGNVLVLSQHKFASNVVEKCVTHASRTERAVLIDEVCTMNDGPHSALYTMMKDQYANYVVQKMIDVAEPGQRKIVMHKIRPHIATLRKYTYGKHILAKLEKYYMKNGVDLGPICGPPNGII
inactive: erlotinib -0.023 | [1] 0 | [2] 0.04 | [3] 0.034 | [4] 0.047 | [5] 0.003 | [6] -0.013 | [7] 0.003 | [8] -0.057 | [9] 0.028 | IRAK-1-4 Inhibitor I 0.004 | ibrutinib 0.02 | [10] -0.097 | ralimetinib 0.013 | [11] -0.022 | [12] -0.059 | [13] 0.02 | pinometostat 0.023 | [14] 0.006 | [15] 0.063

PSMA3 (UniProt P25788)
inactive: erlotinib -0.052 | [1] -0.075 | [2] 0.016 | [3] 0.028 | [4] -0.073 | [5] -0.025 | [6] -0.023 | [7] 0.002 | [8] -0.008 | [9] 0.044 | IRAK-1-4 Inhibitor I -0.027 | ibrutinib -0.013 | [10] 0.008 | ralimetinib 0.037 | [11] 0.071 | [12] 0.102 | [13] -0.065 | pinometostat -0.033 | [14] -0.02 | [15] -0.014

PTRHD1 (UniProt Q6GMV3)
UniProt Q6GMV3, sequence (Q6GMV3 whole entry, looked up): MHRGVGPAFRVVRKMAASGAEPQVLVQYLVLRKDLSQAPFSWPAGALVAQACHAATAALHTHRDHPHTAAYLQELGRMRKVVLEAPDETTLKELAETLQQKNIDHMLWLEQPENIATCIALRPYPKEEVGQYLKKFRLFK
inactive: erlotinib -0.002 | [1] 0.005 | [3] 0.046 | [4] 0.134 | [5] 0.045 | [6] 0.121 | [7] -0.032 | [8] -0.017 | [9] -0.012 | IRAK-1-4 Inhibitor I 0.155 | ibrutinib 0.004 | [10] -0.048 | ralimetinib -0.049 | [11] -0.022 | [12] 0.139 | [13] -0.01 | pinometostat 0.003 | [14] 0.054 | [15] 0.184
active: [2] 0.37

POTEI (UniProt P0CG38)
inactive: erlotinib 0.023 | [1] 0.007 | [2] -0.009 | [3] 0.011 | [4] -0.037 | [5] -0.052 | [6] 0.045 | [7] 0.038 | [8] -0.003 | [9] 0.046 | IRAK-1-4 Inhibitor I -0.176 | ibrutinib 0.046 | [10] 0.052 | ralimetinib 0.003 | [11] 0.015 | [12] 0.059 | [13] -0.025 | pinometostat -0.179 | [14] 0.021 | [15] 0.012

PIK3R1 (UniProt P27986)
inactive: erlotinib 0.01 | [1] 0.033 | [2] 0.025 | [3] 0.048 | [4] 0.036 | [5] 0.14 | [6] -0.022 | [7] -0.027 | [8] -0.024 | [9] 0.05 | IRAK-1-4 Inhibitor I 0.032 | ibrutinib -0.004 | [10] 0.077 | ralimetinib 0.038 | [11] -0.04 | [12] -0.011 | [13] 0.027 | pinometostat 0.083 | [14] 0.004 | [15] 0.072

PDLIM7 (UniProt Q9NR12)
UniProt Q9NR12, sequence (Q9NR12 whole entry, looked up): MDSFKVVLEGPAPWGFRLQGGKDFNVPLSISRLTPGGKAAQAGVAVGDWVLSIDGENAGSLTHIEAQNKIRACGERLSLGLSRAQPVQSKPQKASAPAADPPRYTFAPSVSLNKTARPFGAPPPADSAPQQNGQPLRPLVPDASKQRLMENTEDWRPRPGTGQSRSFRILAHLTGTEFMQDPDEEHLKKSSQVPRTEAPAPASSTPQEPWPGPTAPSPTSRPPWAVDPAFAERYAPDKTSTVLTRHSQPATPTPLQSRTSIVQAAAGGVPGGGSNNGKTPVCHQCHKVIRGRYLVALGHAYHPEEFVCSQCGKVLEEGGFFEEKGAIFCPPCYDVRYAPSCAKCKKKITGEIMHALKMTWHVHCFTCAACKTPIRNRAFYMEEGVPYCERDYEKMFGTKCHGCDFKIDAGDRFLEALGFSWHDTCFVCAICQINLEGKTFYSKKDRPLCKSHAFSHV
inactive: erlotinib 0.013 | [1] 0.039 | [2] 0.1 | [3] -0.037 | [4] -0.01 | [5] 0.002 | [6] 0.073 | [7] 0.016 | [8] -0.01 | [9] 0.133 | IRAK-1-4 Inhibitor I 0.017 | ibrutinib 0.005 | [10] -0.054 | ralimetinib 0.08 | [11] -0.035 | [12] 0.024 | [13] -0.045 | pinometostat -0.019 | [14] 0.004 | [15] 0.065

PRPF31 (UniProt Q8WWY3)
inactive: erlotinib 0.105 | [1] 0.194 | [2] 0.05 | [3] 0 | [4] 0.217 | [5] 0 | [6] 0.027 | [7] 0.076 | [8] -0.067 | [9] 0.129 | IRAK-1-4 Inhibitor I -0.066 | ibrutinib -0.028 | [10] -0.3 | ralimetinib 0.069 | [11] -0.144 | [12] -0.387 | [13] 0.004 | pinometostat 0 | [14] -0.016 | [15] -0.271

PDE6D (UniProt O43924)
UniProt O43924, sequence (O43924 whole entry, looked up): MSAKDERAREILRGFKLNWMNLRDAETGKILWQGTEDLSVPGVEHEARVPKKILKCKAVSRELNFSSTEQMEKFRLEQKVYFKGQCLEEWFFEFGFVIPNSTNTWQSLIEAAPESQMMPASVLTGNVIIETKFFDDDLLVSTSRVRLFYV
inactive: erlotinib -0.094 | [1] 0.055 | [2] -0.082 | [3] -0.102 | [4] 0.078 | [5] 0.004 | [7] 0.115 | [8] 0.417 | [9] 0.028 | IRAK-1-4 Inhibitor I 0.037 | ibrutinib 0.086 | [10] -0.051 | [11] 0.003 | [12] 0.164 | pinometostat 0.017 | [14] -0.016 | [15] -0.01

PTK2B (UniProt Q14289)
UniProt Q14289, sequence (Q14289 whole entry, looked up): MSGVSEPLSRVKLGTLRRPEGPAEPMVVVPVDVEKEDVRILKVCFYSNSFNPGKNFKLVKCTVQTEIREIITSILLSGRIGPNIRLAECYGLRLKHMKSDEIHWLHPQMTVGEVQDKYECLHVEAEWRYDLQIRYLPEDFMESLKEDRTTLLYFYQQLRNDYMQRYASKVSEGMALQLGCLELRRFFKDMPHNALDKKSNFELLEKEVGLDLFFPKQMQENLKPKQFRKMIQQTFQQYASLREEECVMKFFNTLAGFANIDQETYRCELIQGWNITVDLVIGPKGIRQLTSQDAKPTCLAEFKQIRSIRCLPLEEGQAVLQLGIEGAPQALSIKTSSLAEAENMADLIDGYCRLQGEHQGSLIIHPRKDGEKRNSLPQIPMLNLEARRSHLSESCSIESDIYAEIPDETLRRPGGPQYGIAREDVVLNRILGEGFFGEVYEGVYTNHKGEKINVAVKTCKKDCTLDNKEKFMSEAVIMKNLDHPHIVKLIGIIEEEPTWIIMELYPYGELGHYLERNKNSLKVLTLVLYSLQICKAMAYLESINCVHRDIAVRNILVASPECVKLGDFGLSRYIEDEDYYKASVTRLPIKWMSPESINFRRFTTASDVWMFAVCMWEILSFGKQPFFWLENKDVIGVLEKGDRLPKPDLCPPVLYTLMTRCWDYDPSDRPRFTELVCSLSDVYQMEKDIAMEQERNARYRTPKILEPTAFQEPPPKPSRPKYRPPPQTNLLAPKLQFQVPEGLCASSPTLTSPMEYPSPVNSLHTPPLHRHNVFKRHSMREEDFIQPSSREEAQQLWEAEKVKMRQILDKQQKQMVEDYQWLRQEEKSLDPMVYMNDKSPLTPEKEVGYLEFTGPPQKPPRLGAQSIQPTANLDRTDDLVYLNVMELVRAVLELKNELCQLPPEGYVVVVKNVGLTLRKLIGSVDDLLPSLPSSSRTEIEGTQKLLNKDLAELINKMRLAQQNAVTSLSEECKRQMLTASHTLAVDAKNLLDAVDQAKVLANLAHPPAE
inactive: erlotinib 0.225 | [1] 0.063 | [3] 0.059 | [4] 0.048 | [5] 0.058 | [6] 0.008 | [7] -0.066 | [8] 0.025 | [9] 0.105 | IRAK-1-4 Inhibitor I -0.095 | ibrutinib -0.257 | [10] -0.018 | ralimetinib 0.178 | [11] -0.026 | [12] -0.244 | [13] 0.052 | pinometostat 0.004 | [14] -0.014 | [15] 0.061
